# Measured values reported in the supplement of paper PMC6555819.
# What was measured:
# Assay in all cases: PBM binding z-score (relative to random genomic background probes); higher = stronger binding; sequences stand for … in GC…GCGATTGACAGCGTAGAATGAAGG
# [1] = system: FXR:RXRa (NR concentration 270 nM, RXRa partner concentration 90 nM)
# Outline: (§1)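 The probes on custom Agilent 4×180K protein-binding microarrays were double-stranded, with 34-nt variable regions bearing direct-repeat seeds, single-nucleotide variants, half-site ablations and random human genomic background sequences. Incubation lasted 1 h with ligand-free nuclear receptor dimers in PBS pH 7.4, 2% milk, 0.02% Triton X-100, 1 mM DTT, 0.2 mg/mL BSA and 0.4 mg/ml salmon testes DNA. Antibodies against each partner (one per run) detected bound dimers, and fluorescence scans were regression-normalized. Binding z-scores take the random background probes as reference.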
# [2] = system: LXRa:RXRa (NR concentration 270 nM, RXRa partner concentration 90 nM)
# Outline: as §1
# [3] = system: LXRa homodimer (NR concentration 270 nM)
# Outline: as §1
# [4] = system: LXRb:RXRa (NR concentration 270 nM, RXRa partner concentration 90 nM)
# Outline: as §1
# [5] = system: LXRb homodimer (NR concentration 270 nM)
# Outline: as §1
# [6] = system: PPARa:RXRa (NR concentration 270 nM, RXRa partner concentration 90 nM)
# Outline: as §1
# [7] = system: PPARg:RXRa (NR concentration 180 nM, RXRa partner concentration 90 nM)
# Outline: as §1
# [8] = system: PPARg:RXRa 270nM:90nM, anti-RXR (NR concentration 270 nM, RXRa partner concentration 90 nM)
# Outline: as §1
# [9] = system: PPARg:RXRa 30nM:10nM, anti-RXR (NR concentration 30 nM, RXRa partner concentration 10 nM)
# Outline: as §1
# [10] = system: PPARg:RXRa 90nM:30nM, anti-RXR (NR concentration 90 nM, RXRa partner concentration 30 nM)
# Outline: as §1
# [11] = system: PPARg:RXRa DBDmut IVT, anti-RXR (DBD mutation: RXRa K156A/R161A, NR concentration 270 nM, RXRa partner concentration 90 nM)
# Outline: as §1
# [12] = system: PPARg:RXRa IVT, anti-PPARg (NR concentration 270 nM, RXRa partner concentration 90 nM)
# Outline: as §1
# [13] = system: PPARg DBDmut:RXRa IVT, anti-PPARg (DBD mutation: PPARg1 K132A/R137A, NR concentration 270 nM, RXRa partner concentration 90 nM)
# Outline: as §1
# [14] = system: PPARg DBDmut IVT, anti-PPARg (DBD mutation: PPARg1 K132A/R137A, NR concentration 270 nM)
# Outline: as §1
# [15] = system: PPARg homodimer (NR concentration 180 nM)
# Outline: as §1
# [16] = system: PXR:RXRa (NR concentration 270 nM, RXRa partner concentration 90 nM)
# Outline: as §1
# [17] = system: PXR homodimer (NR concentration 270 nM)
# Outline: as §1
# [18] = system: RARa:RXR (NR concentration 270 nM, RXRa partner concentration 90 nM)
# Outline: as §1
# [19] = system: RARa homodimer (NR concentration 270 nM)
# Outline: as §1
# [20] = system: RARb:RXRa (NR concentration 270 nM, RXRa partner concentration 90 nM)
# Outline: as §1
Sequence,PBM binding z-score [1],PBM binding z-score [2],PBM binding z-score [3],PBM binding z-score [4],PBM binding z-score [5],PBM binding z-score [6],PBM binding z-score [7],PBM binding z-score [8],PBM binding z-score [9],PBM binding z-score [10],PBM binding z-score [11],PBM binding z-score [12],PBM binding z-score [13],PBM binding z-score [14],PBM binding z-score [15],PBM binding z-score [16],PBM binding z-score [17],PBM binding z-score [18],PBM binding z-score [19],PBM binding z-score [20]
ATTTCTAGGTAACAAGTTCAGTGAAAGAGAGGAC,1.38,1.39,1.04,1.18,1.41,2.76,3.06,3.44,1.82,3.09,5.53,4.99,3.1,2.25,1.94,1.79,2.69,1.45,2.03,2.12
TCTCGGAGGCCACGAAAGGTCAGAGCTCGACATC,3.4,5.27,1.95,3.63,-0.386,3.82,1.39,2.91,2.22,2.46,1.78,1.96,0.112,-0.0793,2.29,4.58,-0.146,4.54,0.24,4.24
CCTCCAAGGTCAATGCTAGGTCAGTGAAAGCATT,6.43,5.53,2.29,4.51,1.02,5.22,3.95,4.93,1.2,3.28,3.02,3.34,-0.0903,-0.621,4.19,4.52,1.09,5.43,1.36,5.22
ACTAGTTGGTCAGCTTAGGTCACACACAATTCGG,1.75,1.6,1.42,1.82,0.877,1.97,1.07,1.05,0.166,0.931,1.43,1.87,0.8,0.659,1.88,2.67,0.251,2.57,1.13,2.65
ATATGTAGATTACATCCGGGTCATTCAGGCTATG,1.18,1.51,0.625,1.99,0.664,2.51,1.42,1.25,0.659,1,1.44,2.32,1.43,1.61,1.18,2.53,1.22,2.88,0.587,1.38
GCGACTGTGGCATCAGCAGGTTACCATAACTTAA,-0.475,-0.391,-0.237,-0.0453,-0.969,0.0749,0.0982,-0.457,-0.399,-0.487,0.287,0.27,-0.703,-1.08,-0.566,-0.281,-0.227,0.0331,-0.798,0.00959
CCTGCTAAGTCAATGGTCAGCTAAAGCAGCTCGC,-0.665,-0.355,-0.545,-0.517,-0.617,-0.254,-0.271,0.314,-0.862,0.0482,0.121,-0.663,-1.16,-0.747,-0.2,-0.405,-0.531,-0.153,-0.807,0.498
TGAATGAGGTTAAAGATTAGGGAACGTGGCGTCG,2.45,2.05,-0.0169,1.38,0.449,3.74,3.78,4.94,2.32,4.36,2,2.99,1.53,0.276,0.705,1.33,0.337,1.98,0.424,1.97
CGGCCAAGGTCAAGGTCAGTGAAAGAGACTCGAA,7.61,5.58,0.407,4.63,0.323,6.12,6.44,6.23,2.33,4.85,3.44,4.67,0.246,-0.532,3.93,5.02,0.799,5.17,1.18,5.71
CAGCCTAGGTCAGGGCCCGTATAGGAGGAACGTT,1.56,0.731,-0.61,0.395,-1.32,1.72,0.643,0.734,-0.158,0.0498,1.27,1.55,-1.13,-1.09,0.811,-0.134,-0.829,0.752,-0.25,3.23
CCCACTGGGGCATAAGGTTACCATAAGCCAGCCC,0.325,1.44,-0.234,0.476,-1.1,2.36,3.91,4.26,1.73,3.6,3.37,4.87,-0.75,-0.412,0.0588,0.0928,-0.684,1.07,-0.44,1.46
TTACCTAGGTGAAGGTCGTTGATCCCTCTGTAGA,2.2,1.82,-0.334,1.6,-0.843,2.32,1.4,2.36,0.624,1.55,2.92,3.84,0.00137,-0.113,0.298,1.16,0.136,1.48,-0.66,1.45
TCCTGTAGATCAAAGGTTAAGAAAGCCGAAGCCT,1.59,2.18,-0.208,2.2,-0.193,4.17,7.57,7.55,8.09,8.13,1.82,3.04,-0.37,0.441,1.34,1.72,-0.679,2.85,-0.272,1.78
